# Compound activity as filed in PubChem.
# GPT2 inh – GPT2 alanine aminotransferase inhibition; Potency, µM (doses to about 57.7 µM), for inactives: at the highest dose activity change, negative = inhibition, usual class: inhibitors; actives 0.25% (n = 100,000); Recombinant GPT2, coupled pyruvate oxidase/HRP Amplex Red fluorescence; Q8TD30; AID 1671188; also: % is scaled to controls: 0 for no effect and ±100 for the full control effect; nearly all actives have a fitted effect of over 60% in size
#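 Fluorescence of coupled pyruvate oxidase/HRP/Amplex Red system (50uM Amplex, 30 min, dark) reports pyruvate formed by GPT2. Enzyme reaction: 10ng/uL GPT2, 2mM L-alanine, 250uM a-KG, 30 min room temperature, pH 7.5; 50uM AOA control.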
# FLuc inh-1 – Photinus pyralis luciferase inhibition; purified P. pyralis luciferase, luminescence, biochemical; Potency, µM (series often up to 115 µM), hits mostly inhibitors; actives 2.5% (n = 76,000); AID 1347043; also: % is scaled to controls: 0 for no effect and ±100 for the full control effect; nearly all actives have a fitted effect of over 65% in size
# Target sequence (P08659 whole entry, looked up): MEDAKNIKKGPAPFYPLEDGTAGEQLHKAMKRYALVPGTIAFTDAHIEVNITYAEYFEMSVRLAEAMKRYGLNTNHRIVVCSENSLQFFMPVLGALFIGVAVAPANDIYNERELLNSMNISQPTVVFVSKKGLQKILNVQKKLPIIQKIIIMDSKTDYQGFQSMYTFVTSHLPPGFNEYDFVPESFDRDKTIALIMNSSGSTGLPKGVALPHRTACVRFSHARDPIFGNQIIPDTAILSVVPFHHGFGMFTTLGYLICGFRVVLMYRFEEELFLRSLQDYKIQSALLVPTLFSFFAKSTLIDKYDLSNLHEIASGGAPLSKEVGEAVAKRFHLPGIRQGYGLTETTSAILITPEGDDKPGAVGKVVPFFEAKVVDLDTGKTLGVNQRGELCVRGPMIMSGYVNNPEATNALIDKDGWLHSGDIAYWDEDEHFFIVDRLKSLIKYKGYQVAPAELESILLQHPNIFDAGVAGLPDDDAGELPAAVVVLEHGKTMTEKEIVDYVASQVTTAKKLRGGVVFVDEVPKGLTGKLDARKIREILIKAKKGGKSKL
#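 Luminescence read by CCD imager after adding enzyme (10nM final) to wells holding compound, titrated in qHTS. Substrates 10uM each D-luciferin and ATP; buffer 50mM Tris acetate pH 7.5, 10mM Mg acetate, Tween-20, BSA.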
# HEK293 tox – kills HEK 293 cells | HEK 293 viability, ATP luminescence (CellTiter-Glo), 48-72 h | Potency, µM (top dose mostly 115 µM), for the others: at the highest dose activity change, negative = cytotoxicity, usual class: inhibitors | actives 6.6% (n = 94,000) | AID 1345083; also: % is scaled to controls: 0 for no effect and ±100 for the full control effect; nearly all actives have a fitted effect of over 60% in size
#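 Cytotoxicity was scored by loss of ATP-coupled luminescence (CellTiter-Glo) in HEK 293 cells. Compound treatment ran 48 or 72 hr at 37 degree Celsius, 5% CO2, 95% humidity.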
# NPR1 antag – human Npr1 receptor antagonism. Potency, µM (series often up to 46.3 µM), for inactives: at the top dose activity change, negative = inhibition, most hits filed as inhibitors. P16066. HEK293 hNpr1 GloSensor cGMP, ANP-stimulated luminescence. actives 1.6% (n = 76,000); calls by dose curve; also: % is scaled to controls: 0 for no effect and ±100 for the full control effect; nearly all actives have a fitted effect of over 60% in size
#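 HEK293 cells stably expressing human Npr1 and cGMP GloSensor pGS-40F, loaded 2 h with 2% GloSensor reagent, given compound 30 min at room temperature. Luminescence read before and 20 min after 0.1 nM hNppA.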
# 3T3 cytotox – cytotoxic compounds in NIH 3T3 cells | NIH 3T3 viability, CellTiter-Glo ATP luminescence, 48-72 h | Potency, µM (series often up to 96.7 µM), for the others: top-dose activity change, negative = cytotoxicity, hits mostly inhibitors | actives 4.3% (n = 94,000); also: % is scaled to controls: 0 for no effect and ±100 for the full control effect; nearly all actives have a fitted effect of over 55% in size
#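 Mouse fibroblast NIH 3T3 cells, 400 per well, received compound via pintool and were incubated for 48 or 72 hr prior to CellTiter-Glo ATP luminescence measurement.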
# FLuc SDR -ATP – binders stabilizing firefly luciferase, without ATP; actives 7.8% (n = 1,300); Potency, µM (titrated, usually from 32.7 µM), without a hit: top-dose activation (signal gain), actives largely listed as activators; shares compounds with FLuc inh-1; Purified FLuc-C-HiBiT, Nano-Glo HiBiT luminescence, no ATP; AID 1963318; also: nearly all actives have a fitted effect of over 55% in size
# FLuc SDR ATP – stabilizes firefly luciferase with ATP present. shares compounds with FLuc inh-1. actives 8.7% (n = 1,300). Potency, µM (series often up to 32.7 µM), for inactives: top-dose activation (gain of signal), actives largely listed as activators. AID 1963319. purified FLuc-C-HiBiT + ATP, HiBiT complementation luminescence;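 also: signal reports ligand binding via conformational change of the enzyme rather than luciferase catalysis; % of control where 0% means no effect; nearly all actives have a fitted effect of over 55% in size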
# FLuc inh-2 – firefly luciferase enzyme inhibition; shares compounds with FLuc inh-1; purified FLuc-C-HiBiT enzyme, luciferin luminescence; Potency, µM (titrated, usually from 32.7 µM), for the others: top-dose activity change, negative = inhibition, actives largely listed as inhibitors; actives 42% (n = 1,300); also: % is scaled to controls: 0 for no effect and ±100 for the full control effect; nearly all actives have a fitted effect of over 70% in size
# An asterisk follows results filed as active; i = inactive; ? = inconclusive; / = no result shown; [ ] = another dose, or the depositor's remark. This is a sample that favours compounds with a hit; in the whole collection about 10% have one here. Unless noted, calls follow the shape of the dose curve; as a rule, active = well fitted curve in the direction sought with a large enough effect; inconclusive = small, poorly fitted or top-dose-only effect, or another doubt; inactive = no such curve, though single readings can be large; an effect the other way counts as inactive or inconclusive. Potency is read from the fitted curve at half-maximal effect.
SMILES,GPT2 inh,FLuc inh-1,HEK293 tox,NPR1 antag,3T3 cytotox,FLuc SDR -ATP,FLuc SDR ATP,FLuc inh-2
C#CCNC(=O)c1nc2sccn2c1-c1cccc(OC)c1,i,/,-19%[172 µM],/,-20%[138 µM],/,/,/
COc1cccc(-c2ncc3c(n2)OCCN(c2ccccc2)C3=O)c1,-10%[88.5 µM],0.4µM*,10µM*,8.9µM*,8.9µM*,3.2µM*,?,1.8µM*
Cc1ccc(/C=C/c2nc3ccccc3n2S(=O)(=O)c2ccc(Br)cc2)cc1,/,/,/,/,/,1.8µM*,?,0.62µM*
COc1ccc2c(C)c(-c3nc(C4CCOC4)no3)oc2c1 (stereo unspecified),2%,13µM*,?,4%,?,14%,13%,-18%
O=S(=O)(c1cccc(Cl)c1)n1c(/C=C/c2ccccc2Cl)nc2ccccc21,/,/,/,/,/,1.6µM*,?,0.18µM*
Cc1ccc(-c2nnc(SCc3ccccc3C#N)o2)cc1,/,/,/,/,/,17%,?,2.2µM*
C[S+](=O)([O-])N1CC2(CCCN2Cc2ccccn2)Cc2ccccc21 (stereo unspecified),?,/,-17%,/,-21%,/,/,/
O=C(NCCc1ccccc1)c1cn2cc(-c3ccc(F)cc3)sc2n1,i,/,?,/,?,/,/,/
CCNc1cc(N2CCC(CCC(=O)O)CC2)ncn1,i,32µM*,11%,0%,-8%,13%,9.9µM*,5.6µM*
O=[S+]([O-])(c1cccs1)N1CCCC2(CC(c3ccccc3)=NO2)C1 (stereo unspecified),i,/,?,/,?,/,/,/
c1ccc(-c2noc(-c3ccc(OC4CNC4)cc3)n2)cc1,i,0.71µM*,25µM*,8.9µM*,22µM*,?,?,2.8µM*
CC(C)c1ccc(C(=O)Nc2cccc3cccnc23)cc1,/,/,/,/,/,18%,12%,?
COc1ccccc1NC(=O)Cn1c(N(C)Cc2ccccc2)nc(C)cc1=O,-3%,i,?,-26%,?,/,/,/
Clc1ccc(-n2ncc3c(NC4CCCC4)ncnc32)cc1,/,/,/,/,/,?,?,1.2µM*
OC1CCN(c2ncnc3c2cnn3-c2ccccc2)CC1,/,/,/,/,/,25%,?,?
Cc1ccc(C(=O)Nc2ccc3oc(-c4cccnc4)nc3c2)c(Cl)c1,/,/,/,/,/,17%,15%,?
CCOc1ccccc1NC(=O)c1cc2n(n1)CC(c1ccc(Cl)cc1)OC2 (stereo unspecified),-11%,i,0%,3%,-2%,/,/,/
CC(=O)Nc1cc(-c2cn(C)c(=O)n3cc(COc4ccc(Cl)cc4)nc23)ccn1,i,i,-50%[172 µM],-13%[70.6 µM],-41%[138 µM],/,/,/
CCCC(=O)Nc1cc(-c2ccncc2)nn1C,i,/,i,/,-14%[138 µM],/,/,/
COc1cccc(CN2CCNc3cc(-c4ccnc(C)c4)ncc3C2)c1,4%[88.5 µM],14µM*,71µM*,-4%[70.6 µM],?,17%[49.3 µM],16%[49.3 µM],?
Cc1ccc(OCC(=O)Nc2cccc(-c3nc4ccccc4s3)c2)cc1,/,/,/,/,/,14%,13%,9.9µM*
CN(C(=O)CN1C(=O)C(c2ccccc2)=NC12CCCCC2)c1ccccc1,i,i,?,-8%,-8%,/,/,/
CCn1cc(-c2ccc(Cl)cc2)cc1C(=O)NCCN1CCOCC1,i,i,?,0%,?,/,/,/
O=C(C1CCN(c2nccc(Nc3ccccc3Cl)n2)CC1)N1CCCCC1,-7%,/,?,/,?,/,/,/
COc1ccc(C(=O)N2CCc3ccc(C(=O)Nc4ccc5c(c4)OCCO5)cc32)cc1,2%,3.2µM*,?,?,?,30%,?,5.6µM*
SMILES,GPT2 inh,FLuc inh-1,HEK293 tox,NPR1 antag,3T3 cytotox,FLuc SDR -ATP,FLuc SDR ATP,FLuc inh-2
COc1ccc(F)cc1-c1ccc(COc2ccc3c(cnn3CCC(=O)O)c2)cc1,5%[88.5 µM],22µM*,?,2%[70.6 µM],-31%[138 µM],16%[49.3 µM],10%[49.3 µM],?
Cc1cccc(C)c1-c1nnc2ccc(C(=O)N3CCN(C)CC3)cn12,?,/,3%[172 µM],/,-2%[138 µM],/,/,/
Cc1cc(NCCc2cnccn2)nc(-c2ccccc2O)n1,-18%,10µM*,?,0%,?,16%,13%,-17%
CC1=C(C(=O)NCC2Cn3cccc3C(=O)N2Cc2ccccc2)C2(CCCCC2)OC1=O (stereo unspecified),-13%,i,-5%,-4%,-11%,/,/,/
COc1cccc(-c2cccc(C(=O)N3CCN(C(=O)C4CC4)CC3)c2)c1,3%,/,?,/,-27%,/,/,/
COc1ccc(-c2cc3c(cn2)CN(Cc2cccnc2)CCN3)cc1OC,i,5.6µM*,?,2%[70.6 µM],-27%[138 µM],?,17%[49.3 µM],14µM*
O=C(CNC(=O)c1cccc(-c2ccsc2)c1)NCc1ccccc1Cl,-39%,/,?,/,?,/,/,/
COC(=O)N1CCC(c2nn(-c3ccccn3)c(=O)[nH]2)CC1,4%[88.5 µM],/,i,/,-7%[138 µM],/,/,/
CCOc1ccc(-c2cc(CCCC(=O)NCCc3ccc(OC)c(OC)c3)no2)cc1,/,/,/,/,/,19%,?,?
O=C(NCCc1ccccc1)N1CCC(N2C(=O)C3(CCCCC3)C2c2ccncc2)CC1 (stereo unspecified),i,i,-17%,9%,-12%,/,/,/
CCN1C(=O)CCc2cc(NC(=O)c3cncc(Br)c3)ccc21,2%,i,?,1%,-22%,/,/,/
O=C1CN(Cc2cccc(Cl)c2)CCN1c1ccc(Cl)nn1,3%[88.5 µM],i,-10%[172 µM],12%[70.6 µM],?,/,/,/
COc1cccc(CN2CCc3nc(C(=O)Nc4nc(C)cs4)oc3CC2)c1,-2%[88.5 µM],7.1µM*,?,-20%[70.6 µM],?,?,17%[49.3 µM],?
